The source made the active and inactive calls.

The target of the first assay is Luciferin 4-monooxygenase (Photinus pyralis) (UniProt P08659). Put plainly: firefly luciferase enzyme inhibitors, primary screen, biochemical, luminescence, purified enzyme, 2006 set (AID 1141).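 Further: cell-free assay with purified firefly luciferase at 100 ng per well in PBS; test concentration not given here.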 As to conditions: SteadyGlo luminescence, 30 min, higher = more signal, called active from +8 up or from −8 down.
Sequence of Luciferin 4-monooxygenase (Photinus pyralis) (P08659 whole entry, looked up): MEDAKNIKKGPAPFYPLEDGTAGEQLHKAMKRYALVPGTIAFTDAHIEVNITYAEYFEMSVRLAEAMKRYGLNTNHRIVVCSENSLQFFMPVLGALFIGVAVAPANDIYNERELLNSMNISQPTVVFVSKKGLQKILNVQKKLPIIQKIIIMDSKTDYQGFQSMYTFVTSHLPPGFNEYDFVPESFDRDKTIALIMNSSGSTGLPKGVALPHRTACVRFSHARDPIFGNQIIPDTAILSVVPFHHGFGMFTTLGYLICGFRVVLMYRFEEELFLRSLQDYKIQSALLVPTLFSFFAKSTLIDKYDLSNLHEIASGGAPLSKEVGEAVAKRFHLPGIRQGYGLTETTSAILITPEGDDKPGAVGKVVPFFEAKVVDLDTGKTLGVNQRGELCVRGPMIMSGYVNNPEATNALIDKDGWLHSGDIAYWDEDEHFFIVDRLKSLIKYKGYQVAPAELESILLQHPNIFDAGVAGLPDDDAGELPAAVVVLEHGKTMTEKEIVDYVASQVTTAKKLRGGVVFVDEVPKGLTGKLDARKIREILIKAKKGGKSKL
For the molecule `C=CCOC(=O)[C@@H]1[C@H]2C(=O)O[C@H](c3ccccc3)[C@H](c3ccccc3)N2[C@H](c2ccc(OCCOC(=O)[C@H]3C[C@H]4C(=O)N[C@@H](CC(C)C)C(=O)N4[C@H]3c3cccc(OCCO)c3)cc2)[C@@]12C(=O)Nc1ccc(I)cc12`, the z-score was -0.201 (inactive). With `CC(C)N1C(=O)c2ccccc2[C@](C)(C(=O)NCCCN(C)C)[C@@H]1c1ccc(CO)cc1`, the z-score was -0.562 (inactive). As for `CC(=O)NCCCC[C@@H]1NC(=O)[C@@H]2C[C@H](C(=O)NCCCCCC[N+](C)(C)C)[C@H](c3cccc(OCCO)c3)N2C1=O`, the z-score was 0.364 (inactive). In the case of `CCCCN1CC=CC23O[C@@H]4C=CCCOC(=O)C4[C@H]2C(=O)N(CCCO)[C@@H]3C1=O` (some centres not stated), the z-score is -0.11 (inactive). Regarding `C=CCC(OC(C)=O)[C@@H]1[C@@H](N(Cc2cc3ccccc3o2)C(=O)c2cccc3ccccc23)c2cc(OCCCO)ccc2N1C(=O)Cc1ccc(OC)cc1` (some centres not stated), the z-score is 0.48 (inactive). The same measure, in the same setting: the value for `C=CCN1C(=O)[C@]2(COC(c3ccc(OCCCO)cc3)=N2)Cc2ccccc21` was -3.52 (inactive); that for `C=C[C@H](C)[C@H](OC(=O)Nc1ccc(OC)cc1)c1ccc(O)c2ccccc12` was -3.78 (inactive).

As for `COc1ccccc1CN1C(=O)c2ccccc2[C@](Cc2ccccc2I)(C(=O)NC2CC2)[C@@H]1c1ccc(CO)cc1`, the z-score was 0.985 (inactive). The same measure, in the same setting: to `C=CC[C@@]1(C(N)=O)N=C(c2ccc(OCCCO)cc2)O[C@@H]1c1ccccc1N=[N+]=[N-]` belongs -5.82 (inactive); to `CCN(CC)c1ccc(N2CC=CC34O[C@@H]5C=CCOC(=O)[C@@H]5[C@H]3C(=O)N(CCCCCO)[C@@H]4C2=O)cc1` (some centres not stated), -0.439 (inactive); to `COCCOC(=O)N1C(=O)[C@@]2(c3cc(C#CCC(C(=O)OC)C(=O)OC)ccc31)[C@H](c1ccc(OCCO)cc1)N1[C@H](c3ccccc3)[C@H](c3ccccc3)OC(=O)[C@H]1[C@@H]2C(=O)NC[C@H](O)c1ccccc1`, -0.056 (inactive).

The test system of another assay is Wnt5a (protein binding on small-molecule microarray). Put plainly: Wnt5a binders on small-molecule microarray, primary screen, biophysical, 635/667 nm fluorescence (AID 1142).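 Further: fluorescence read at 667 nm with signal to noise per printed feature.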 As to conditions: 635 nm fluorescence, higher = more signal.
Molecule `C=CC[C@]1(C(=O)O)N=C(c2ccc(OCCCO)cc2)O[C@H]1c1ccccc1CN=[N+]=[N-]` had a composite z-score of 0.0194. The same measure, in the same setting: the value for `C[N+](C)(C)CCCCNC(=O)[C@H]1C[C@H]2C(=O)N3CCC[C@H]3C(=O)N2[C@H]1c1ccc(O)cc1` was 0.554.

In turn, `[N-]=[N+]=NCc1ccccc1[C@@H]1OC(c2ccc(OCCCO)cc2)=N[C@]1(Cc1ccccc1)C(=O)O` returned a composite z-score of -0.198. `CN(C)CCCN1C(=O)[C@@]2(c3ccc([N+](=O)[O-])cc3)CC(=O)N(C3CCCCC3)[C@@H]2c2ccc(CO)cc21`: the composite z-score came out at 0.131. As to `CCOC1=C2C(c3ccc(C)cc3)N(S(=O)(=O)c3ccc(C)cc3)CC2n2c(=O)n(-c3ccccc3)c(=O)n2C1` (configuration not stated), the composite z-score is 0.323. Consider `O=C1c2ccccc2[C@](Cc2ccccc2I)(C(=O)O)[C@H](c2ccc(CO)cc2)N1Cc1ccccc1C(F)(F)F`, for which the composite z-score is -0.186. Molecule `CCCCCCCCCCC(O)C1C=CC2C(=O)N(c3ccccc3)C(=O)C2N1Nc1ccc([N+](=O)[O-])cc1` (configuration not stated) had a composite z-score of 0.207. In turn, `CCOC(=O)C1=CC[C@@H](c2cccc(Cl)c2)N(S(=O)(=O)c2ccc(C)cc2)[C@H]1c1ccc(C#N)cc1` displayed a composite z-score of 0.473. In the case of `CCCCCCC#C[Si](O[C@H](c1ccccc1)c1cn([C@H](C)c2ccccc2)nn1)(C(C)C)C(C)C`, the composite z-score was -0.0509. As to `O=C(NCC(F)(F)F)[C@@H]1c2ccccc2C(=O)N(Cc2ccccc2)[C@H]1c1ccc(CO)cc1`, the composite z-score is -0.18. `O=C1OCC=C[C@H]2OC34C=CCN(c5ccc(Cl)cc5)C(=O)[C@H]3N(CCCO)C(=O)[C@@H]4[C@@H]12` (some centres not stated) yielded a composite z-score of -0.329. On the same count and under the same terms, the value for `CCOC(=O)N1C(c2ccc(OCCCO)cc2)=NC(C(=O)OC)N1C(=O)OCC` (configuration not stated) was 0.506; that for `Cc1ccc(S[C@]2(C(=O)NCC(F)(F)F)CC(=O)N(C3Cc4ccccc4C3)[C@@H]2c2ccc(CO)cc2I)cc1` was -0.465; that for `[N-]=[N+]=Nc1ccccc1C[C@]1(C(=O)N2CCCCC2)N=C(c2ccc(OCCCO)cc2)O[C@H]1c1ccccc1N=[N+]=[N-]` was 0.316. `C=CCNC(=O)[C@H]1[C@@H]2C(=O)O[C@@H](c3ccccc3)[C@@H](c3ccccc3)N2[C@@H](c2ccc(O)cc2)[C@]12C(=O)Nc1ccc(C#Cc3ccc(OC)cc3)cc12`: the composite z-score was found to be 0.555.

`[N-]=[N+]=NCc1ccccc1C[C@]1(C(=O)NCc2ccccc2)COC(c2ccc(OCCCO)cc2)=N1` gave a composite z-score of -0.0113. With `O=C1OCC=C[C@H]2OC34C=CCN(CCN5CCOCC5)C(=O)[C@H]3N(CCCCCCO)C(=O)[C@@H]4[C@@H]12` (some centres not stated), the composite z-score was determined as 0.0272. `[N-]=[N+]=Nc1ccccc1[C@H]1OC(c2ccc(OCCCO)cc2)=N[C@@]1(CCS(=O)(=O)c1ccccc1)C(=O)N1CCOCC1` had a composite z-score of 1.48.

For the molecule `COC(=O)[C@@]1(Cc2ccccc2)[C@H]2c3cc(C(=O)N(C)C)n(Cc4cc(F)c(F)c(F)c4)c3C[C@H]2CN1C(=O)c1ccccc1`, the composite z-score came to 0.312. `O=C1O[C@H](c2ccccc2)[C@H](c2ccccc2)N2[C@H]1[C@@H](C(=O)N1CCCCCCC1)[C@]1(C(=O)Nc3ccc(C#CC4=CCCCC4)cc31)[C@H]2c1ccc(O)cc1` yielded a composite z-score of 2.45. Consider `[N-]=[N+]=NCc1ccccc1C[C@]1(C(N)=O)N=C(c2ccc(OCCCO)cc2)O[C@H]1c1ccccc1N=[N+]=[N-]`, for which the composite z-score turned out to be 0.451. `C=CCOC(=O)[C@H]1[C@@H]2C(=O)O[C@@H](c3ccccc3)[C@@H](c3ccccc3)N2[C@@H](c2ccc(OCCOC(=O)[C@H]3C[C@H]4C(=O)N[C@@H](CCCC[N+](C)(C)C)C(=O)N4[C@H]3c3ccc(O)cc3)cc2)[C@]12C(=O)Nc1ccccc12` displayed a composite z-score of 0.0385. Regarding `CC(C)NC(=O)[C@@]1(c2ccc([N+](=O)[O-])cc2)CC(=O)N(C(C)C)[C@@H]1c1ccc(CO)cc1`, the composite z-score was -0.666. The same measure, in the same setting: to `COc1ccc([Si](C)(C)[C@@H]2[C@@H](CCn3cc([C@H](O)c4ccccc4)nn3)O[C@]3(C(=O)N(C)c4ccccc43)[C@H]2C)cc1` belongs 0.0302. For the molecule `COCCOC(=O)N1C(=O)[C@@]2(c3cc(C#CC4=CCCCC4)ccc31)[C@H](C(=O)N1CCN(c3ncccn3)CC1)[C@H]1C(=O)O[C@H](c3ccccc3)[C@H](c3ccccc3)N1[C@@H]2c1ccc(OCCO)cc1`, the composite z-score came to 0.572. Molecule `C=CCOC(=O)[C@@H]1[C@H]2C(=O)O[C@H](c3ccccc3)[C@H](c3ccccc3)N2[C@H](c2ccc(OCCOC(=O)[C@H]3C[C@H]4C(=O)N[C@@H](CC(C)C)C(=O)N4[C@H]3c3cccc(OCCO)c3)cc2)[C@@]12C(=O)Nc1ccc(I)cc12` registered a composite z-score of 0.289. `CC(C)N1C(=O)c2ccccc2[C@](C)(C(=O)NCCCN(C)C)[C@@H]1c1ccc(CO)cc1`: the composite z-score was -0.265. Molecule `CC(=O)NCCCC[C@@H]1NC(=O)[C@@H]2C[C@H](C(=O)NCCCCCC[N+](C)(C)C)[C@H](c3cccc(OCCO)c3)N2C1=O` returned a composite z-score of 0.505. In turn, `CCCCN1CC=CC23O[C@@H]4C=CCCOC(=O)C4[C@H]2C(=O)N(CCCO)[C@@H]3C1=O` (some centres not stated) had a composite z-score of -0.148. On to `C=CCC(OC(C)=O)[C@@H]1[C@@H](N(Cc2cc3ccccc3o2)C(=O)c2cccc3ccccc23)c2cc(OCCCO)ccc2N1C(=O)Cc1ccc(OC)cc1` (some centres not stated), for which the composite z-score is 0.235.

On to `C=CCN1C(=O)[C@]2(COC(c3ccc(OCCCO)cc3)=N2)Cc2ccccc21`, for which the composite z-score turned out to be 0.258. Consider `C=C[C@H](C)[C@H](OC(=O)Nc1ccc(OC)cc1)c1ccc(O)c2ccccc12`, for which the composite z-score was determined as 0.107. Turning to `COc1ccccc1CN1C(=O)c2ccccc2[C@](Cc2ccccc2I)(C(=O)NC2CC2)[C@@H]1c1ccc(CO)cc1`, the composite z-score worked out at 0.811.

For `C=CC[C@@]1(C(N)=O)N=C(c2ccc(OCCCO)cc2)O[C@@H]1c1ccccc1N=[N+]=[N-]`, the composite z-score was determined as 0.373. For the molecule `CCN(CC)c1ccc(N2CC=CC34O[C@@H]5C=CCOC(=O)[C@@H]5[C@H]3C(=O)N(CCCCCO)[C@@H]4C2=O)cc1` (some centres not stated), the composite z-score was -0.253. Consider `COCCOC(=O)N1C(=O)[C@@]2(c3cc(C#CCC(C(=O)OC)C(=O)OC)ccc31)[C@H](c1ccc(OCCO)cc1)N1[C@H](c3ccccc3)[C@H](c3ccccc3)OC(=O)[C@H]1[C@@H]2C(=O)NC[C@H](O)c1ccccc1`, for which the composite z-score is 0.354.

The values above are taken from PubChem BioAssay.
